Laboratory results published in PubChem BioAssay AID1851 (National Center for Advancing Translational Sciences (NCATS), 2009).
Several values for one entry are separate records, joined by “and”; a condition that tells them apart may be missing. Equal values may be shown once. About 5,700 (36%) of roughly 16,000 compounds were called active. Roughly 24% stayed inconclusive and do not appear here. The list shows a part of the results. A number with no mark means an inactive call. Calls come from the whole dose curve; as a rule, active = well fitted curve in the direction sought with a large enough effect; inconclusive = small, poorly fitted or top-dose-only effect, or effect the other way; inactive = no such curve, though single readings can be large or run the other way.

What follows are compounds tested against Cytochrome P450 1A2 (Homo sapiens) (UniProt P05177) (assay: Cytochrome panel assay with activity outcomes). Conditions: recombinant CYP, pro-luciferin dealkylation, luminescence, p450-cyp1a2; series mostly up to 57.1 µM.
% is set by controls: 0 for no effect and ±100 for the full control effect.

Chain of Cytochrome P450 1A2 (Homo sapiens) (P05177 whole entry, looked up): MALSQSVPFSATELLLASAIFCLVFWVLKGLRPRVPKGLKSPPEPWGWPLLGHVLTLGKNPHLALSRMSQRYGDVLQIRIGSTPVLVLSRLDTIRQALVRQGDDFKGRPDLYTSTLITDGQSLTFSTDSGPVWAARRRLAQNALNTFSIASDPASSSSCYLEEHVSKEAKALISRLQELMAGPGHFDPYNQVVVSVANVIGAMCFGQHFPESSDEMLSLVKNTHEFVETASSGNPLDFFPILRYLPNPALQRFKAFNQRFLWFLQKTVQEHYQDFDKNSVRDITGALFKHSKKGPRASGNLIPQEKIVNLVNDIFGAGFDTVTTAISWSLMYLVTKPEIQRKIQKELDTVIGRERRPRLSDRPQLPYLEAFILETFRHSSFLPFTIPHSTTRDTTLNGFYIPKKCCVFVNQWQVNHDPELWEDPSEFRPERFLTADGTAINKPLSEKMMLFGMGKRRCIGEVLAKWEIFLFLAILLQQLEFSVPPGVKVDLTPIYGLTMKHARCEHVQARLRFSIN

| Compound | AC50 | activity, negative = inhibition |
| --- | --- | --- |
| CCCCC1(C)Nc2ccccc2-c2nc3ccccc3n21 (stereo not drawn) | 14.1 µM (active) |  |
| CC(C)(C)C(=O)N1CCC(O)(CS(=O)(=O)Cc2ccc(Cl)cc2)CC1 | inactive |  |
| CSc1nsc(SC)c1NC(=O)Nc1ccccn1 | 2.51 µM (active) |  |
| C/C(C[n+]1ccccc1)=N\N=C(N)N |  | -9.68% [at 11.4 µM] |
| CCOc1ccc(CC(C(N)=O)C(N)=O)cc1CN(C)C | inactive |  |
| COC(=O)[C@@H]1C[C@H]1[C@@H](NC(=O)c1cc(C)on1)c1ccccc1 | 20 µM (active) |  |
| O=Nc1c(-c2c(O)[nH]c3ccccc23)[nH]c2ccccc12 | 0.0316 µM (active) |  |
| Cc1oc(=O)c(NC(=O)c2ccccc2)cc1C(=O)c1ccccc1 | 12.6 µM (active) |  |
| Cn1nc(-c2ccccc2)c(C(=O)Nc2ccc(Cl)cc2)c1Cl | 1.26 µM (active) |  |
| COc1cc([C@H](O)C(=O)O)ccc1O | inactive |  |
| COc1ccc(-c2nn3cnnc3s2)cc1OC | 20 µM (active) |  |
| COc1ccc(CCN=CC2=C(O)CC(C)(C)CC2=O)cc1 | inactive |  |
| CC(C)NC(=O)C(C)n1cccc1C(=O)c1ccccc1 (stereo not drawn) | 25.1 µM (active) |  |
| CC(=O)OC[C@H]1O[C@@H](O/N=C(\C)CCC(=O)OC[C@@H]2O[C@H](C#Cc3ccccc3)C=C[C@@H]2Oc2ccc(C)cc2)[C@H](OC(C)=O)[C@@H](OC(C)=O)[C@H]1OC(C)=O |  | -5.25% [at 11.4 µM] |
| CCOCCCn1cnc2c(c1=O)c1nc3ccccc3nc1n2-c1ccccc1 | 4.47 µM (active) |  |
| COC(=O)C/C=C\[C@@H](C)[C@@H](/C=N\O[C@@H](C)CN1CCCc2nc(C)c(C)cc21)OC |  | -0.522% [at 11.4 µM] |
| C/C(=N/NS(=O)(=O)c1ccc(C)cc1)P(=O)(O)O |  | -10% [at 11.4 µM] |
| Cc1nc2cnc(Oc3cccc(Cl)c3)nc2n(C2CC2)c1=O | 6.31 µM (active) |  |
| O=C(O)c1ccc(Sc2nnnn2-c2ccccc2)c([N+](=O)[O-])c1 | inactive |  |
| CN1C2C=C(N(CCc3c[nH]c4ccccc34)C(=O)c3ccc(Cl)cc3)CC1CC2 (stereo not drawn) | inactive |  |
| COc1ccccc1-c1cncnc1NCCc1cnc[nH]1 | 1.26 µM (active) |  |
| CCOc1c2ccc(C(=O)NCCc3cccs3)cc2nn1CC | 8.91 µM (active) |  |
| O=C(N/N=C/C1C(c2ccccc2)C1(Cl)Cl)c1cccc(Br)c1 (stereo not drawn) | 2 µM (active) |  |
| Cc1cnc(CNc2ncnc3ccc(-c4ccc5c(c4)OCO5)cc23)cn1 | 0.398 µM (active) |  |
| CO[C@@H]1COC(=O)[C@H](COCc2ccccc2)NC(=O)C/C=C\[C@@H](C)[C@H](OC)COC(=O)[C@@H](C)NC(=O)C/C=C\[C@H]1C |  | 3.31% [at 11.4 µM] |

| Compound | AC50 | activity, negative = inhibition |
| --- | --- | --- |
| C=CCNCCOCCOc1ccc(C)cc1[N+](=O)[O-] | 0.794 µM (active) |  |
| Cc1ccc(-n2ccnc2SCC(=O)N(CC(C)C)C2CCS(=O)(=O)C2)c(C)c1 (stereo not drawn) | inactive |  |
| Nc1ccc(N2C(=O)c3ccccc3C2=O)c(Cl)c1 | inactive |  |
| COc1ccc(NC(=O)N2CC3(CCN(C(=O)c4csnn4)CC3)C2)cc1 | inactive |  |
| C=C1c2cccc(O)c2C(O)=C2C(=O)[C@@]3(O)C(O)=C(C(N)=O)C(=O)[C@@H](N(C)C)[C@@H]3[C@@H](O)[C@H]12 | inactive |  |
| C[C@@H]1c2cccc(O)c2C(O)=C2C(=O)[C@@]3(O)C(O)=C(C(N)=O)C(=O)[C@@H](N(C)C)[C@@H]3[C@@H](O)[C@@H]21 | inactive |  |
| CCCCN1C(=O)C(NC(=O)CC(C)C)(C(F)(F)F)C2=C1CC(C)(C)CC2=O (stereo not drawn) | inactive |  |
| COc1ccccc1CN1CCC2(CC1)CCN(S(C)(=O)=O)CC2 | inactive |  |
| COc1cccc([C@H](O)Cn2cc(-c3cccc(CON=C(C)C)c3)nn2)c1 |  | -3.64% [at 11.4 µM] |
| O=C(c1ccc(Cl)c(Cl)c1)c1cc(-c2ccccn2)c(N2CCOCC2)s1 | 11.2 µM (active) |  |
| CO/N=C\[C@@H](NS(=O)(=O)c1ccc(C)cc1)[C@H](C)/C=C\CC(=O)OC |  | -9.25% [at 11.4 µM] |
| Cc1ccc(C2C(C(=O)c3ccco3)=C(O)C(=O)N2c2nnc(C)s2)cc1 (stereo not drawn) | inactive |  |
| CCN1C/C(=C\c2cccc(C)c2)c2nc3ccccc3c(C(=O)O)c2C1 | inactive |  |
| COc1ccc2[nH]cc(CCNc3ccnc(-c4ccc(N(C)C)cc4)n3)c2c1 | 0.631 µM (active) |  |
| CC(C)CSC[C@@H]1O[C@H](n2cnc3c(N)nccc32)[C@H](O)[C@@H]1O |  | 3.41% [at 11.4 µM] |
| COc1cccc2c1OC1(C)CC2/C(=C(\C)O)C(=O)N1 (stereo not drawn) | inactive |  |
| COc1ccccc1-c1nc(N2CCOCC2)c2ccccc2n1 | 0.501 µM (active) |  |
| COc1cc(OC)c2cc(-c3ccncc3)cnc2c1 | 0.2 µM (active) |  |
| CC(C)(C)NC[C@H](O)COc1cccc2c1CCCC2=O | inactive |  |
| C=CCSC[C@@H]1Nc2cc(Cl)c(S(N)(=O)=O)cc2S(=O)(=O)N1 | inactive |  |
| CN(C)CCCN1CC(C(=O)O)CC1=O (stereo not drawn) | inactive |  |
| O=C(Nc1cccnc1)c1ccc(COc2cc(Cl)ccc2Cl)o1 | 0.794 µM (active) |  |
| COCCn1c(=O)c(-c2ccccc2)nc2cnc(OC)nc21 | 1 µM (active) |  |
| N=c1n(-c2ccccc2)c(O)cc(=O)n1-c1ccccc1 | inactive |  |
| CNc1ccnc(-c2ccccc2C(F)(F)F)n1 | 12.6 µM (active) |  |

| Compound | AC50 | activity, negative = inhibition |
| --- | --- | --- |
| CN(C)Cc1ccccc1-c1nc(N2CCOCC2)c2ccccc2n1 | 20 µM (active) |  |
| O=C(NCc1ccccc1)C(c1ccncc1)N(C(=O)c1csnn1)C1CC1 (stereo not drawn) | inactive |  |
| COc1c(Cl)cc(Cl)cc1CNCCNCC(C)O (stereo not drawn) | 11.2 µM (active) |  |
| CC1=C(C(=O)O)N2C(=O)C(NC(=O)c3ccn(C)n3)C2SC1 (stereo not drawn) | inactive |  |
| CC(=O)N1N=C(c2cccc([N+](=O)[O-])c2)OC1c1ccc(Cl)cc1Cl (stereo not drawn) | 2.51 µM (active) |  |
| CN(C)CCCN1c2ccccc2Sc2ccc3ccccc3c21 |  | -2.18% [at 2.29 µM] |
| [N-]=[N+]=NC[C@@H]1O[C@@H](n2cnc3c(N)ncnc32)[C@@H]2O[C@@H]21 |  | -13.8% [at 11.4 µM] |
| C/C(CCC(=O)OC[C@@H]1O[C@H](C#Cc2ccccc2)C=C[C@@H]1Oc1ccc(C)cc1)=N/O[C@@H](C)c1cn([C@H](CO)Cc2ccccc2)nn1 |  | -3.36% [at 11.4 µM] and -0.528% [at 11.4 µM] |
| CCOC(=O)c1sc2nc3c(cc2c1N)COC(C(C)C)C3 (stereo not drawn) | inactive |  |
| CC(C)(C)C(=O)OCOC(=O)[C@@H]1N2C(=O)[C@@H](NC(=O)[C@H](N)c3ccccc3)[C@H]2SC1(C)C | inactive |  |
| CC(=O)N(C[C@@H](O)CO)c1c(I)c(C(=O)NC[C@@H](O)CO)c(I)c(C(=O)NC[C@@H](O)CO)c1I | inactive |  |
| Cc1ccc(Sc2nc(-c3ccccc3)ccc2C#N)cc1 | 2.82 µM (active) |  |
| Cc1ccc2nc(SCC(=O)Nc3nnc(SCC(N)=O)s3)[nH]c2c1 | 14.1 µM (active) |  |
| CC[C@@H]1OC(=O)[C@H](C)[C@H](O[C@@H]2C[C@](C)(OC)[C@H](O)[C@H](C)O2)[C@H](C)[C@H](O[C@@H]2O[C@@H](C)C[C@@H](N(C)C)[C@@H]2O)[C@](C)(O)C[C@H](C)C(=O)[C@H](C)[C@H](O)[C@]1(C)O | inactive |  |
| O=C(O)c1nn(-c2ccccc2)ccc1=O | inactive |  |
| CCCCOc1ccc(C(=O)N/C(=C\c2cccc([N+](=O)[O-])c2)C(=O)OCCC)cc1 | inactive |  |
| Cc1cc(Cl)ccc1Oc1ncc(-c2ccc(Cl)cc2)cn1 | 0.794 µM (active) |  |
| Cc1ccc(N=C/C(C(=O)C(F)(F)F)=C(\O)c2cccs2)cc1 | 12.6 µM (active) |  |
| NC(=O)c1cc[n+](CC2=C(C(=O)[O-])N3C(=O)[C@@H](NC(=O)Cc4cccs4)[C@@H]3SC2)cc1 | inactive |  |
| C/C(=N\NC(=O)CC1N=C(Cc2ccccc2)NNC1=O)c1ccc(Cl)cc1Cl (stereo not drawn) | inactive |  |
| O=C(CSc1nnc2sc3ccccc3n12)NCc1ccco1 | 10 µM (active) |  |
| CCOc1ccc(-n2cc(C(=O)NCc3ccco3)c3cc(OC)c(OC)cc3c2=O)cc1 | inactive |  |
| CCN1CNC(=S)N(c2cc(C)ccc2C)C1 | inactive |  |
| Fc1ccc(Nc2ccnc(-c3ccc4c(c3)OCO4)n2)cc1 | 0.631 µM (active) |  |
| COc1ccc(C(=O)N2CCC3(CCN(C)CC3)CC2)cc1 | inactive |  |

| Compound | AC50 | activity, negative = inhibition |
| --- | --- | --- |
| Cc1noc(NS(=O)(=O)c2ccc(NC(=O)c3ccc(Br)o3)cc2)c1C | inactive |  |
| CCOC(=O)c1ccc(NC(=O)Nc2ccc3c4c(cccc24)C(=O)N3CC)cc1 | 1.58 µM (active) |  |
| CCOCC(=O)Nc1cc(C(=O)Nc2cccc(C)c2C)ccc1Cl | 5.01 µM (active) |  |
| Cn1c(=O)c2[nH]c(-c3ccccc3)nc2n(C)c1=O | 2 µM (active) |  |
| CCCn1nc(Oc2nc(NCC)nc(NC(C)C)n2)ccc1=O | inactive |  |
| CC(=O)N(/N=C1\Sc2ccccc2C1=O)c1ccccc1 | 2.24 µM (active) |  |
| Cc1cc(C)n(Cc2ccc(NC(=O)c3ccc(COc4ccccc4Br)cc3)cc2)n1 | inactive |  |
| O=C(Cn1nnc(-c2ccccc2)n1)OCc1ccccc1 | 1.78 µM (active) |  |
| N#CC(=C(/N)Sc1ccccc1N)/C(C#N)=C(/N)Sc1ccccc1N | 12.6 µM (active) |  |
| Cc1ccc(NS(=O)(=O)c2cc(C(=O)NCc3ccccn3)ccc2Cl)cc1 | 5.01 µM (active) |  |
| Cn1c(=O)c2c(ncn2C[C@@H](O)CO)n(C)c1=O |  | -0.11% [at 25.6 µM] |
| CCOC(=O)C(C(=O)NCc1ccc(C)cc1)c1ncc(C(F)(F)F)cc1Cl (stereo not drawn) | 10 µM (active) |  |
| CC1(C)NC(=O)N(c2ccc([N+](=O)[O-])c(C(F)(F)F)c2)C1=O | 3.16 µM (active) and 2.51 µM (active) |  |
| CCSc1nnc(NC(=O)Cc2ccccc2OC)s1 | inactive |  |
| CN(C)Cc1ccccc1-c1cc(-n2ccnc2)ncn1 | 5.01 µM (active) |  |
| COc1ccccc1-c1cc(NCc2cnc(C)cn2)ncn1 | 12.6 µM (active) |  |
| Nc1ccccc1CCCC(=O)O |  | 4.62% [at 11.4 µM] |
| Cc1cccc(CSCCNC(=O)c2ccc(N(C)S(=O)(=O)c3ccccc3)cc2)c1 | inactive |  |
| CN(C)c1ncc2nc(-c3ccc(F)cc3)c(=O)n(Cc3ccc(F)cc3)c2n1 | inactive |  |
| O=C(O)c1ccccc1C1c2ccccc2Oc2ccccc21 |  | -20.4% [at 2.29 µM] |
| COc1ccc(C(=O)NCCCN2CCOCC2)cc1OC | inactive |  |
| Cn1c(N)c(C(=O)CSc2ccc3c(c2)OCCO3)c(=O)n(C)c1=O | 15.8 µM (active) |  |
| C[C@@H]1O[C@H](O[C@@H]2[C@@H](Oc3cc(O)c4c(c3)O[C@H](c3ccc(O)cc3)CC4=O)O[C@@H](CO)[C@@H](O)[C@H]2O)[C@@H](O)[C@H](O)[C@@H]1O | inactive |  |
